# About 83,000 compounds went through this panel and 20% of them were active in at least one assay; those are over-represented in the sample as a whole.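 Testing used 96-well plates and a 48-hour single-concentration exposure. Example: -40 means 40% of the starting cells died.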 A number with no mark means an inactive call. Calls of active or inactive are those of the source. The calls were made as follows: active = growth percent below 10; inactive = the rest.
# What was measured:
# Assay in all cases: NCI-60 one-dose screen, 48 h (100 = growth as untreated, 0 = no growth, -100 = all killed)
# Conditions in all cases: 10 µM unless noted
# SK-MEL-2 melanoma = tested on: SK-MEL-2 melanoma
# EKVX NSCLC = tested on: EKVX NSCLC
# SN12C renal = tested on: SN12C renal
# UO-31 renal = tested on: UO-31 renal
# TK-10 renal = tested on: TK-10 renal
# ACHN renal = tested on: ACHN renal
# CAKI-1 renal = tested on: CAKI-1 renal
# A498 renal = tested on: A498 renal
# CCRF-CEM leukemia = tested on: CCRF-CEM leukemia
# MOLT-4 leukemia = tested on: MOLT-4 leukemia
SMILES,growth (SK-MEL-2 melanoma),growth (EKVX NSCLC),growth (SN12C renal),growth (UO-31 renal),growth (TK-10 renal),growth (ACHN renal),growth (CAKI-1 renal),growth (A498 renal),growth (CCRF-CEM leukemia),growth (MOLT-4 leukemia)
COc1ccc(C2=NN(c3nc(-c4ccc(OC)cc4)c(C#N)c(=O)n3C)C(=O)CC2)cc1,98.4%,107%,88.8%,85.9%,107%,101%,96%,116%,91%,96.6%
COc1ccc(O)c(-c2cc(-c3ccc(Cl)cc3)c(C#N)c(=O)[nH]2)c1,37.9%,105%,77%,55%,87.3%,78.1%,73.3%,79.6%,37.2%,–
O=C(/C=C/c1cccc2ccccc12)Nc1ncc(Cc2ccccc2)s1,43.4%,20.3%,32.1%,32.2%,31.7%,20.8%,22.5%,-10.8% (active),10.4%,18%
CC1=NN(c2ccc(S(=O)(=O)O)cc2Cl)C(=O)C1,112%,101%,100%,89.2%,101%,105%,85.1%,102%,99.1%,–
COC(=O)CCCCCn1c2ccccc2c2c3c(c4c5ccccc5[nH]c4c21)C(=O)N(O)C3=O,77.3%,75.3%,37.8%,11.8%,74.4%,-18.5% (active),-16.8% (active),62%,11.4%,–
COc1cnc2c(c1)C(=O)c1c-2n(CCCNC(C)C)c(=O)c2cc([N+](=O)[O-])ccc12,-58.6% (active),-50% (active),-54.6% (active),-75.6% (active),-63.6% (active),-84.5% (active),-71.8% (active),-84.7% (active),2.43% (active),–
N=C(N)N=Nc1ccc(O)cc1,105% [100 µM],96% [100 µM],104% [100 µM],81.9% [100 µM],124% [100 µM],20.8% [100 µM],53.4% [100 µM],126% [100 µM],91.2% [100 µM],–
CCOc1ccc(NC(=O)c2ccccc2-c2ccccc2C(=O)O)cc1,101%,101%,100%,88.7%,110%,107%,98.9%,93.3%,99.5%,–
CCOc1ccc(NC(=O)c2ccoc2COc2ccccc2)cc1,106%,96.1%,99.1%,79.8%,101%,106%,95.7%,108%,95%,97%
COc1ccc(NC(=O)c2ccoc2COc2ccccc2)cc1,97.9%,94.7%,94%,81.1%,109%,98.3%,86.2%,99.7%,87.7%,–
Clc1ccc(Cn2cc(-c3nc4ccc(Br)nc4n3Cc3ccc(Cl)cc3)c3cccnc32)cc1,89.2%,77.8%,86.8%,51.7%,112%,75%,82%,76.4%,78.6%,–
CC1c2ccccc2N(S(=O)(=O)c2ccccc2)C1C (centres undefined),76.5%,92.5%,105%,75.7%,100%,93.6%,74.5%,104%,78.2%,–
O=C1C(=O)c2ccccc2C(O)=C1CCCc1ccc(C2CCCCC2)cc1,104%,60.2%,43.2%,75.9%,52.5%,37%,19.7%,56.7%,9.07% (active),–
Cn1c(/C(C#N)=C/c2ccc3ccccc3c2)cc2ccccc21,71.7%,37.4%,33.5%,57.5%,106%,35.4%,28.5%,2.85% (active),11.8%,–
COc1ccc(/C=C(\C#N)c2cc3ccccc3n2C(C)=O)cc1,83.3%,78%,91%,88.1%,126%,102%,69.1%,78.3%,75.6%,70%
CCCCn1c(-c2ccc(O)cc2)cn2c3c(=O)[nH]c(=O)n(C)c3nc12,45.8%,85.9%,78%,70.2%,86.7%,92.6%,86.6%,75.8%,80%,58.6%
O=S(=O)(NCCNc1cc(-c2cn(-c3ccccc3)nc2-c2cccc(O)c2)ccn1)c1cccc(F)c1,53.1%,46.6%,50.4%,23.5%,56%,36.3%,44.3%,57.4%,18.7%,18.5%
COc1ccccc1-n1cnc(N)c1C(=O)c1cc(OC)c(OC)c(OC)c1,57.1%,55.3%,62.3%,55.2%,80.8%,58.6%,39.8%,26.6%,24.2%,50.8%
C#CCN=C[C@]12CC[C@@H](C(=C)C)[C@@H]1[C@H]1CC[C@@H]3[C@@]4(C)CCC(=O)C(C)(C)[C@@H]4CC[C@@]3(C)[C@]1(C)CC2,91.7%,68.3%,55.1%,-78.2% (active),104%,75.7%,45%,91.9%,61.3%,42.6%
COc1ccc(-c2nc(SCC(=O)Nc3ccc(C(C)=O)cc3)[nH]c(=O)c2C#N)cc1,104%,102%,94.5%,105%,98.4%,101%,96.2%,98.1%,109%,103%
Cc1cc2nc3c4cc(Cl)ccc4n(CCN(C)C)c3nc2cc1C,43.6%,20.4%,17.7%,-45% (active),19.4%,-10% (active),-7.17% (active),73.9%,24.6%,2.26% (active)
N#C/C(=C\c1ccc(-c2ccc(Br)cc2)o1)c1nc(-c2ccco2)cs1,103%,41.6%,92.3%,74.7%,38.7%,95.8%,88.8%,101%,89.9%,94.2%
C[C@@H]1CCCCCCCCC[C@H](O)C(=O)C[C@@H](SC[C@@H](O)C(=O)O)C(=O)O1,100%,105%,93.6%,87.2%,95.2%,96.6%,102%,167%,59.4%,70.2%
N#CC1=C(N)Oc2c(c(N)nn2-c2ccccc2)C1c1ccc(Cl)cc1Cl (centres undefined),101%,91.2%,99.5%,73.8%,123%,99%,90.1%,90.7%,95.6%,88.3%
COc1cc2nc(Cl)nc(Nc3cccc(C(=O)/C=C/c4ccc(Cl)cc4)c3)c2cc1OC,96.4%,71.7%,70.5%,57.1%,149%,56%,51.9%,77.3%,19.4%,33.5%
CCN(CC)CCCCCCNc1ccnc2cc(Cl)ccc12,128%,76.5%,84.9%,86.1%,113%,111%,84.2%,118%,113%,101%
Cc1oc(-c2ccccc2Cl)cc1C(=O)Nc1ccc(S(N)(=O)=O)cc1,104%,91.9%,98.2%,88.7%,126%,106%,93.9%,105%,96.2%,96.3%
